Experimental findings from PubChem BioAssay (NCI) are described below.

Structures are written as SMILES. The panel holds about 83,000 compounds, 20% with a hit somewhere; the sample as a whole holds those more often.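 Step 1: grow cells in 96-well plates. Step 2: add test compound at a single concentration. Step 3: incubate 48 h. Step 4: record percent growth.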 A number with no mark means an inactive call. Calls of active or inactive are those of the source. Rule for the calls: active = growth percent below 10; inactive = the rest.

Holding throughout (assay): NCI-60 one-dose screen, 48 h (100 = growth as untreated, 0 = no growth, -100 = all killed)
What all share (details): 10 µM unless noted

Test [1] relates to NCI-H226 lung.
Test [2] deals with NCI-H322M lung.
In test [3] the test system is HOP-62 NSCLC.
Test [4] has as its system NCI-H460 lung.
Test [5] concerns HOP-92 NSCLC.
Test [6] has as its system NCI-H522 lung.
For test [7], the system named is A549/ATCC NSCLC.
For test [8], the system named is 786-0 renal.
Test [9] has as its system COLO 205 colon.

As to `CC1OC(OC2C(OC3CCC4(C)C(CCC5(C)C4CC=C4C6CC(C)(C)CCC6(CO)C(O)CC45C)C3(C)C)OC(C(=O)O)C(OC3OC(COC4OC(CO)C(O)C(O)C4O)C(O)C(O)C3O)C2O)C(O)C(O)C1O` (configuration not stated), the growth is -63.6% (active) in [1]; -96.2% (active) in test [2]; -71.6% (active) in test [3]; 15.4% in test [4]; -38.7% (active) in test [5]; -64.9% (active) in test [6]. The growth in [7] was -70.1% (active); in test [8], -91.9% (active); in [9], -86% (active).

With `CN(C)c1ccc(C(=C2C=CC(=[N+](C)C)C=C2)c2ccc(N(C)C)cc2)cc1` (tested in a mixture with another compound), the growth in test [1] was -60% (active); in [2] it was -27.7% (active); in [3], -34.2% (active); in test [4] it was -75.1% (active); in test [5], -66.8% (active); in test [6], -47% (active). Besides, the results for the growth in test [7], in test [8] and in test [9] were -18.2% (active), -90.4% (active) and -97.7% (active), respectively.

`O=[N+]([O-])c1ccc(N=Nc2ccc(O)cc2O)cc1`: the growth is 60.6% in [1]; 84.8% in [2]; 93.6% in [3]; 66% in [4]; -18.1% (active) in test [5]; 19.5% in test [6]. For the same molecule, the figures for the growth in [7], in test [8] and in [9] were 62.6%, 51.3% and 41.4%, respectively.
